{"source": "the supplement of paper PMC10338343", "note": "± gives the standard deviation. The full ranking holds about 3,700 sequences; the median of “pre-steady-state target cleavage rate” is about 0.02, and the highest 2% start at about 0.23. The sample holds the highest values, similar sequences and a random draw of the others, so the mix is not that of the screen."}
{"tested_on": "MILI (PIWIL2) piRISC loaded with Kctd7 piRNA (26 nt)", "test": "pre-steady-state target cleavage rate (min^-1); MIWI and MILI are mouse PIWI proteins and EfPiwi is from a freshwater sponge; tags in brackets are library labels; higher = faster piRNA-guided slicing of the target", "conditions": "guide: Kctd7 piRNA 5'p-UGUUAAUCUCUCAGAGAAGGUGACAG; auxiliary factor: 500 nM mouse GTSF1", "method": "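Cleave-'n-Seq: a library of target RNAs (target site embedded in constant flanks, ACAGCATTCCGCGTTAGTGATATCCG... 5' flank; DNA-blocked outside the site) at 0.1 nM was incubated with 1 nM active mouse MILI or MIWI piRISC (synthetic 5'-monophosphorylated piRNA guide) with or without 500 nM mouse GTSF1 at 33 °C for 1 min to 16 h. Uncleaved targets were sequenced and normalised to non-target controls, and the pooled three trials were fitted to a burst-and-steady-state model to give the pre-steady-state cleavage rate (min^-1; k3 is constrained to at most 1e-4). Sequence is the target site only; target names encode pairing extent (gX:gY) and contiguous / 1-mismatch / 2-mismatch / bulge geometry. Fits with R² ≤ 0 are excluded.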"}
{"sequence": "UAGUGACAGACCUUCUCUGAGAGGUUAACA", "pre-steady-state target cleavage rate": "0.221 ± 0.058"}
{"sequence": "UAGUGAGUCACCUUCUCUGAGAGAUUAAAA", "pre-steady-state target cleavage rate": "0.135 ± 0.037"}
{"sequence": "UAGUGACACACCUUCUCUCAGACAUUAACA", "pre-steady-state target cleavage rate": "0.0383 ± 0.011"}
{"sequence": "UAGUGUGUCACCUUCUCUGAGAGAUUUACA", "pre-steady-state target cleavage rate": "0.266 ± 0.047"}
{"sequence": "UAGUCUGUCUCCUACUCUGAGAGAUUAACA", "pre-steady-state target cleavage rate": "0.157 ± 0.0082"}
{"sequence": "UAGUCUGUCACCUUCUCUGAGAGAUUAAA", "pre-steady-state target cleavage rate": "0.13 ± 0.026"}
{"sequence": "UAGUGAGUCACCUUCUCUGCGAGAUUAACA", "pre-steady-state target cleavage rate": "0.0952 ± 0.015"}
{"sequence": "UAGUGACAGUGGAAGACUGACAGAUUUACA", "pre-steady-state target cleavage rate": "< 0.0001"}
{"sequence": "UAGUGACACACCUUCUCUGAGAGAUUAACA [g2:g22:cont:t1A]", "pre-steady-state target cleavage rate": "0.178 ± 0.01"}
{"sequence": "UAGUGUGUCACCUUCUCUGAGAGUAUAACA", "pre-steady-state target cleavage rate": "0.181 ± 0.072"}
{"sequence": "UAGUGACAGACCUCUCUCUGAGAGAUUAACA", "pre-steady-state target cleavage rate": "0.0375 ± 0.0076"}
{"sequence": "UAGUCUGUCACCUUCUCUGAGAGAUUAAUA", "pre-steady-state target cleavage rate": "0.118 ± 0.02"}
{"sequence": "UAGUCUGUCACCUUCUCUGAGAGAUUAACU [g2:g26:cont:t1U]", "pre-steady-state target cleavage rate": "0.244 ± 0.026"}
{"sequence": "UAGUGAGUCACCUUCUCUGAGAGAUUUUCA", "pre-steady-state target cleavage rate": "0.145 ± 0.044"}
{"sequence": "UAGUGUGUCACCUUCUCUGAGAGUUUUACA", "pre-steady-state target cleavage rate": "0.14 ± 0.046"}
{"sequence": "UAGUGACAGUGGAAGUCUGAGAGUUAAACA", "pre-steady-state target cleavage rate": "< 0.0001"}
{"sequence": "UAGUGAGUGACCUUCUCUGAGAGAUAAACA", "pre-steady-state target cleavage rate": "0.0814 ± 0.021"}
{"sequence": "UAGUGACAGUCCUUCUCUAAGAGAUUAACA", "pre-steady-state target cleavage rate": "0.0523 ± 0.012"}
{"sequence": "UAGUGUGUCACCUUCUGUCAGAGAUUAACA", "pre-steady-state target cleavage rate": "0.039 ± 0.0051"}
{"sequence": "UAGUCUGUCACCUUCUCCGAGAGAUUAACA", "pre-steady-state target cleavage rate": "0.21 ± 0.038"}
{"sequence": "UAGUGACAGUCCUUCUCUGAGAGAUUAACCA", "pre-steady-state target cleavage rate": "0.0785 ± 0.0063"}
{"sequence": "UAGUGUGUCACCUUCUCUGAGAGUUAACA", "pre-steady-state target cleavage rate": "0.194 ± 0.055"}
{"sequence": "UAGUCUCUCACCUUCUCUGAGAGUUUAACA", "pre-steady-state target cleavage rate": "0.183 ± 0.024"}
{"sequence": "UAGUCUGACACCUUCUCUGAGAGUUUAACA", "pre-steady-state target cleavage rate": "0.109 ± 0.016"}
{"sequence": "UAGUCUGUCACCUUCUCUGAGAGAUUAAACA", "pre-steady-state target cleavage rate": "0.147 ± 0.018"}
{"sequence": "UAGUGUGCCACCUUCUCUGAGAGAUUAACA", "pre-steady-state target cleavage rate": "0.227 ± 0.023"}
{"sequence": "UAGUGACAGUCCUUCUCUGAGUCAUUAAGA", "pre-steady-state target cleavage rate": "< 0.0001"}
{"sequence": "UAGUCACUCACCUUCUCUGAGAGAUUAACA", "pre-steady-state target cleavage rate": "0.207 ± 0.0095"}
{"sequence": "UAGUGUGUCACCUUCUCUGAGAGAUAUUCA", "pre-steady-state target cleavage rate": "0.143 ± 0.047"}
{"sequence": "UAGUGAGUCACCUUCUCUGAGAGUUAACA", "pre-steady-state target cleavage rate": "0.253 ± 0.077"}
{"sequence": "UAGUGACUCACCUUCUCUGAGAGAUGUAACA", "pre-steady-state target cleavage rate": "0.172 ± 0.028"}
{"sequence": "UAGUGACACCACCUUCUCUGAGAGAUUAACA", "pre-steady-state target cleavage rate": "0.184 ± 0.017"}
{"sequence": "UAGUGACUCACCUUCUCUGAGAGAUUAUGA", "pre-steady-state target cleavage rate": "0.0729 ± 0.012"}
{"sequence": "UAGUGUGUCACCUUCUCUGAGAAAUUAACA", "pre-steady-state target cleavage rate": "0.112 ± 0.019"}
{"sequence": "UAGUGACACACCUUCUCUGAGAGAUCAACA", "pre-steady-state target cleavage rate": "0.0804 ± 0.024"}
{"sequence": "UAGUCUGUCACCCUCUCUGAGAGAUUAACA", "pre-steady-state target cleavage rate": "0.238 ± 0.018"}
{"sequence": "UAGUGUGUCACCUACACUGAGAGAUUAACA", "pre-steady-state target cleavage rate": "0.15 ± 0.011"}
{"sequence": "UAGUGUGUCACCCUUCUCUGAGAGAUUAACA", "pre-steady-state target cleavage rate": "0.104 ± 0.016"}
{"sequence": "UAGUGACACACCUUCUCUGAGAGAUUCACA", "pre-steady-state target cleavage rate": "0.258 ± 0.057"}
{"sequence": "UAGUGUGAGACCUUCUCUGAGAGAUUAACA", "pre-steady-state target cleavage rate": "0.101 ± 0.0091"}
{"sequence": "UAGUCUGUCACCUUCUCUGAGAGUAAAACA", "pre-steady-state target cleavage rate": "0.0676 ± 0.024"}
{"sequence": "UAGUCUGUCACCUUCUCUGAGAGAUUCACA", "pre-steady-state target cleavage rate": "0.265 ± 0.059"}
{"sequence": "UAGUCUGUCACCUCUCUCUGAGAGAUUAACA", "pre-steady-state target cleavage rate": "0.164 ± 0.015"}
{"sequence": "UAGUGACUCACCUUCUCUGAGAGUUAAACA", "pre-steady-state target cleavage rate": "0.0666 ± 0.014"}
{"sequence": "UAGUGACAGUGGAACACUGAGACAUUAACA", "pre-steady-state target cleavage rate": "< 0.0001"}
{"sequence": "UAGUCUGUCACCUUCUUCUGAGAGAUUAACA", "pre-steady-state target cleavage rate": "0.0864 ± 0.021"}
{"sequence": "UAGUCUGUCACCAUCUCUGAGAGAUUUACA", "pre-steady-state target cleavage rate": "0.124 ± 0.018"}
{"sequence": "UAGUCAGUCACCUUCUCUGAGAGAUUAAGA", "pre-steady-state target cleavage rate": "0.135 ± 0.024"}
{"sequence": "UAGUGACACACCUUCAGUGAGAGAUUAACA", "pre-steady-state target cleavage rate": "0.0881 ± 0.016"}
{"sequence": "UAGUGAGUCACCUUCUCUGAGAGAUUACACA", "pre-steady-state target cleavage rate": "0.187 ± 0.038"}
{"sequence": "UAGUGUGUCACCUACUCUGAGACAUUAACA", "pre-steady-state target cleavage rate": "0.0742 ± 0.019"}
{"sequence": "UAGUGACAGACCUUCUCUGAGACGAUUAACA", "pre-steady-state target cleavage rate": "0.0176 ± 0.0081"}
{"sequence": "UAGUGAGUCACCUUCUUUGAGAGAUUAACA", "pre-steady-state target cleavage rate": "0.334 ± 0.029"}
{"sequence": "UAGUCUCUCACCUUCUCUGAGUGAUUAACA", "pre-steady-state target cleavage rate": "0.00476 ± 0.0037"}
{"sequence": "UAGUCUGUCACCUUGUCUGAGAGAUUAACA", "pre-steady-state target cleavage rate": "0.133 ± 0.016"}
{"sequence": "UAGUGUGUCACCUACUCUGAGAGAUUUUGA", "pre-steady-state target cleavage rate": "0.0414 ± 0.016"}
{"sequence": "UAGUGAGUCACCUUCUUGAGAGAUUAACA", "pre-steady-state target cleavage rate": "0.0386 ± 0.014"}
{"sequence": "UAGUGAGUCACCUUGUCUGAGAGAUUUUGA", "pre-steady-state target cleavage rate": "0.0161 ± 0.0098"}
{"sequence": "UAGUGAGUCACCUUCUCUGAGAGAUUAAGA", "pre-steady-state target cleavage rate": "0.219 ± 0.035"}
{"sequence": "UAGUGUGUCACCUACUCUGAGAGAUUUACA", "pre-steady-state target cleavage rate": "0.25 ± 0.052"}
{"sequence": "UAGUGUGUCACCUUGCUCUGAGAGAUUAACA", "pre-steady-state target cleavage rate": "0.248 ± 0.061"}
{"sequence": "UAGUGUGUCACCUACUCUGAGAGAUUAUCA", "pre-steady-state target cleavage rate": "0.239 ± 0.049"}
{"sequence": "UAGUGUGUGACCUUGUCUGAGAGAUUAACA", "pre-steady-state target cleavage rate": "0.0744 ± 0.014"}
{"sequence": "UAGUCGUGUCACCUUCUCUGAGAGAUUAACA", "pre-steady-state target cleavage rate": "0.199 ± 0.01"}
{"sequence": "UAGUGAGUCACCUUCUCUGAGAGAUAUACA", "pre-steady-state target cleavage rate": "0.0915 ± 0.025"}
{"sequence": "UAGUGUGUCACCUUCUCUGAGAGAUUAACCA", "pre-steady-state target cleavage rate": "0.236 ± 0.021"}
{"sequence": "UAGUGACACUCCUUCUCUGAGUGAUUAACA", "pre-steady-state target cleavage rate": "0.00415 ± 0.0032"}
{"sequence": "UAGUCUGUCAACCUUCUCUGAGAGAUUAACA", "pre-steady-state target cleavage rate": "0.0716 ± 0.011"}
{"sequence": "UAGUCUGUCACCUUCUCUGAGAGAUUACACA", "pre-steady-state target cleavage rate": "0.153 ± 0.022"}
{"sequence": "UAGUGAGUCACCUUCUCUGACAGUUUAACA", "pre-steady-state target cleavage rate": "0.0134 ± 0.0052"}
{"sequence": "UAGUGAGUCAGCUUCUCUGAGAGAUUUACA", "pre-steady-state target cleavage rate": "0.1 ± 0.018"}
